In the library only some 3% were active in any assay of this set; here they are far more common.
esBAF inh – Bmi1 luciferase reporter increase in mESCs, primary screen, esBAF inhibitor project, mouse ES cells, Bmi1 luciferase knock-in, single point | 24 h; 100% = twice the neutral-well signal | reporter increase, % at 12.5 µM | hit rate 2% among 350,000 | AID 602393, 2012; in the data active = activation above about 40%; inconclusive = no clear call, values can overlap the other calls;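 also: 0% = median of the plate's neutral control wells and 100% = double that signal; a rise in the Bmi1 reporter signal indicates esBAF inhibition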
N-glyco inh – increase of ERlucT glycosylation luciferase signal, primary screen, N-linked glycosylation inhibitor project, D54 ERlucT cells, luminescence, set 2. D54 ERlucT glycosylation luciferase reporter, 24 h; percent of 100 nM tunicamycin response. hit rate 0.23% among 360,000. reporter increase, % at 12.5 µM;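 active = mean luciferase reporter signal, scaled so untreated is 0 and the glycosylation-blocking control 100, at or above a set limit in every replicate; inconclusive = mean reaches the limit but not every replicate does; inactive = mean below the limit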;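 also: luciferase carries N-glycosylation sites so blocking glycosylation raises the light; 0% = median of neutral control wells and 100% = median of 100 nM tunicamycin wells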
Wnt bcat act – Wnt/beta-catenin pathway activators, primary screen, cell-based, plate reader, single point | Wnt/beta-catenin reporter cell assay, activator | activation, % at 9.35 µM | hit rate 1.2% among 300,000; in the data active = activation above about 30%, passing the limit was not always enough; inconclusive = no clear call, values can overlap the other calls;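 also: 0% = neutral control wells and 100% = positive control wells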
PfHsp90 yeast 2 – growth inhibition of PfHsp90-expressing yeast, primary screen, antimalarial PfHsp90 inhibitor project, S. cerevisiae, BacTiter-Glo luminescence, single point, set 2; BacTiter-Glo ATP, 48 h; yeast lacking PDR1 and PDR3 efflux regulators; inhibition, % at 9.4 µM; hit rate 0.32% among 310,000;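 active = every replicate shows inhibition above about 80%, whatever the replicate mean, limit read from the data; inconclusive = mean inhibition reaches the set limit but some replicate falls short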;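 also: 0% = DMSO neutral controls and 100% = 20 µM radicicol positive controls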
Vif imaging – HIV Vif self-association inhibitors, primary screen, imaging, HEK293T, single point; HEK293T cells, Vif self-association by quenched fluorescence, 24 h; inhibition, % at 7.49 µM; hit rate 0.35% among 340,000; AID 602346, 2012; in the data active = inhibition above about 50%, passing the limit was not always enough; inconclusive = no clear call, values can overlap the other calls; inactive = below about 31%
MITF TRPM1 HTS – activators of MITF-driven TRPM1 promoter reporter, primary screen, cell-based, SK-MEL-5, luciferase, single point. SK-MEL-5 TRPM1-promoter luciferase, 24 h; % of positive control, neutral wells = 0. activation, % at 12.5 µM. hit rate 0.75% among 300,000;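 active = mean activation of at least 80% with every replicate also reaching 80%; inconclusive = mean reaches 80% but some replicate falls short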;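 also: 0% = neutral control wells and 100% = parthenolide positive control wells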
Starred values were filed as active, the others as inactive; ? = inconclusive; / = no result shown; + = active, no number.

SMILES	esBAF inh	N-glyco inh	Wnt bcat act	PfHsp90 yeast 2	Vif imaging	MITF TRPM1 HTS
O=C(COc1ccccc1[N+](=O)[O-])N/N=C/c1cccc(OC(=O)c2ccc3c(c2)OCO3)c1	/	0	29	-14	3	95*
C[C@@H]1CN([C@H](C)CO)C(=O)Cc2cc(NC(=O)Nc3cccc4ccccc34)ccc2O[C@@H]1CN(C)S(C)(=O)=O	2	/	/	/	/	/
COCC(=O)Nc1ccc2c(c1)[C@H]1C[C@H](CC(=O)NCc3ccccn3)O[C@@H](CO)[C@H]1O2	-4	/	/	/	/	/
CC1CN(C(=O)c2cc(-c3ccncc3)nc3ccccc23)CC(C)O1 (stereo not given)	-3	45*	0	-4	3	2
Cc1cc(OCC#N)nc(N)n1	2	1	-2	1	9	2
O=c1c2ccccc2ncn1CCOc1ccccc1[N+](=O)[O-]	67*	-1	4	-7	4	54
O=C(Nc1ccccc1)c1cc2ccc3ccccc3c2s1	79*	-7	66*	-2	-9	42
CCO/C(C)=N/Oc1cnc2ccccc2c1	66*	-1	4	/	0	/
O=C(/C=C/c1cccnc1)c1ccc(NC(=O)c2cccc(Br)c2)cc1	19	5	/	2	1	7
O=C(O)CSc1ncccn1	-5	0	5	2	-1	6
CC(C)Nc1nc(Cl)nc(Nc2ccccc2)n1	61*	4	10	-6	-2	44
CNC[C@H]1OCCCC[C@@H](C)Oc2ccc(NS(=O)(=O)c3ccc(OC)cc3)cc2C(=O)N([C@@H](C)CO)C[C@H]1C	0	/	/	/	/	/
CCOc1nc(Nc2ccccc2F)nc(OCC)n1	-1	-1	0	-7	-14	/
O=C(NC(=S)N(CCO)Cc1ccccc1)c1ccc(S(=O)(=O)N2CCCC2)cc1	/	0	45*	-12	-2	-1
COc1cccc(NC(=O)c2cccc(C)c2[N+](=O)[O-])c1	/	1	33*	1	-3	31
CCN(CC)c1ncnc2c1cnn2Cc1ccc(C)cc1	8	1	0	-16	-12	-4
CC(=O)c1c(C)[nH]c(C(=O)Nc2cccc(C)n2)c1C	-6	-11	39*	-7	-2	60
COc1cc(OC)cc(C(=O)c2c(C)c(C#N)c3ccccn23)c1	-50	25	-6	17	-12	/
Cc1ccc(O)c(N=Cc2cccs2)c1	/	7	/	-6	-4	-10
CC(=O)n1c2ccccc2c2nc3ccccc3nc21	72*	1	/	22	0	23
Cc1csc(Nc2cccc3ccccc23)n1	/	1	-2	-17	/	23
COc1ccc(C2=NS(=O)(=O)N(C)C(C(=O)N3C(C)CCCC3C)=C2)cc1 (stereo not given)	4	3	0	9	-12	/
COc1cc2ccccc2cc1C(=O)Nc1ccc(C)cc1	46*	7	12	2	-8	/
Oc1ccc(/C=C/c2ccc3cccc(O)c3n2)cc1Br	77*	6	14	108*	-4	44
Cc1ccc(NC(=O)c2ccc(OCC3CCCO3)cc2)c(C)c1 (stereo not given)	/	2	/	6	1	-99
SMILES	esBAF inh	N-glyco inh	Wnt bcat act	PfHsp90 yeast 2	Vif imaging	MITF TRPM1 HTS
CC(O)CNc1ncnc2cc(-c3ccc(F)cc3)sc12 (stereo not given)	54*	-2	12	-8	0	?
CC1CCCC(C)N1/N=C/C=C/c1ccccc1[N+](=O)[O-] (stereo not given)	/	1	7	-4	0	7
Cc1ccc(C(=O)NCC(=O)N2CCN(c3ncccn3)CC2)s1	2	0	4	7	14	10
O=C(CSc1nnnn1C1CCCC1)c1ccc2c(c1)OCCO2	81*	-11	?	3	2	74
CC1(C)CC(N=c2cc(-c3ccccc3)oc3ccc(Cl)cc23)CC(C)(C)N1	/	?	9	8	-4	-52
c1ccc(C2CC(c3ccccc3)n3ncnc3N2)cc1 (stereo not given)	0	0	/	-1	13	-2
O=C(O)c1ccc(N/N=C/c2cc3c(cc2[N+](=O)[O-])OCO3)cc1	67*	-3	-2	/	9	-24
O=C(CCC1CCCCC1)NCCN1CCOCC1	-1	2	-1	12	7	/
CC(C)(C)C(=O)OC/C(N)=N/OC(=O)c1ccc(Cl)cc1	/	2	3	9	6	/
Fc1ccc(/C=C/c2nnc(-c3cccs3)o2)cc1	/	-5	53*	-34	5	66
COc1nc(Cl)cn(-c2ccc(C)cc2)c1=O	/	-2	0	-28	0	-4
CC(Sc1nncn1C)C(=O)Nc1ccc(N2CCCCC2)cc1 (stereo not given)	34	-2	34*	0	0	6
CCOc1ccc2nc(N3CCC(C(=O)Nc4nnc(CC)s4)CC3)sc2c1	48*	3	2	-21	1	34
Cc1ccsc1C(=O)OCC(=O)NC1CCCCC1	63*	-2	12	/	-10	/
CCn1c(SC(C)C)nnc1-c1cc(-c2ccccc2)sc1N	68*	-4	16	/	-16	/
COc1cccc(/C=C2\N=C3CCCCCN3C2=O)c1	3	4	36*	-16	3	-1
CCOc1ccccc1-n1nnnc1SCC(=O)O	-7	1	36*	6	5	5
O=S(=O)(c1ccc(OCc2nc3ccccc3s2)c(Cl)c1)N1CCOCC1	86*	-2	/	-13	1	66
COc1ccc(/C=C/C(=O)Oc2cccc(/C=N/NC(=O)c3cccc(F)c3)c2)cc1	45*	-1	/	/	6	/
Cc1ccc(Oc2nc3c(c(=O)n(C)c(=O)n3C)n2C)cc1C	/	-5	-2	-20	-6	23

High-throughput results (PubChem)
